The list is not random: actives were taken first. Their share in the collection is about 1.6%.
OPRM1-OPRD1 ag = agonists of OPRM1-OPRD1 heterodimerization, primary screen, cell-based, luminescence. AID 504326, 2011. actives 0.3% (n = 340,000). cells. activation, % at 9.3 µM; in the data active means activation above about 18%;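 further: 0% = vehicle-treated cells and 100% = reference agonist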
HTR5A inv ag = HTR5A inverse agonists in luminescence cell assay, primary screen, counter-screen for OPRM1-OPRD1 heterodimer inverse agonist project, full-deck HTS. actives 0.083% (n = 340,000). inhibition, % at 9.3 µM. 5-hydroxytryptamine receptor 5A (Homo sapiens), P47898. AID 504634, 2011. HTR5A cell line, inverse agonism; in the data active means inhibition mostly above about 23%, no sharp cut-off; inactive means mostly below about 18%;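 further: 0% = cells with DMSO and 100% = no-cell wells with DMSO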
Target sequence (P47898 whole entry, looked up): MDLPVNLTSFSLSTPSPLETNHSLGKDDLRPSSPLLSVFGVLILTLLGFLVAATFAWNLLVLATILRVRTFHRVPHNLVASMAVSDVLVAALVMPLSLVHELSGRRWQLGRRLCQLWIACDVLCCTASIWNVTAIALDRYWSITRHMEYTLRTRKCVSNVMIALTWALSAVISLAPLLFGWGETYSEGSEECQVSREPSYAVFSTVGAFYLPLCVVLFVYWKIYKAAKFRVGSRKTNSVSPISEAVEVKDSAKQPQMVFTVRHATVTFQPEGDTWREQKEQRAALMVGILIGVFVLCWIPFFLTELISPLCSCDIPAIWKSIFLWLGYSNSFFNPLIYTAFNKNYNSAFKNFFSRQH
HTR5A ag ctr = HTR5A agonists in luminescence cell assay, primary screen, counter-screen for OPRM1-OPRD1 heterodimer agonist project, full-deck HTS; 5-hydroxytryptamine receptor 5A (Homo sapiens), P47898; cell-based; AID 504692, 2011; actives 0.61% (n = 340,000); activation, % at 9.3 µM; in the data active means activation mostly above about 9.5%, no sharp cut-off; inactive means mostly below about 7.6%;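 further: 0% = cells with vehicle only and 100% = reference agonist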
HTR2A ag = mouse Htr2a agonists via beta-arrestin recruitment, primary screen, cell-based, luminescence. actives 0.66% (n = 360,000). CHO-K1 mHTR2A beta-arrestin complementation; percent of 30 µM serotonin response. activation, % at 7.6 µM;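 active means activation above a run cutoff, the mean activation of all tested compounds plus 3 SD, cut at about 14% in these data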;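 further: 0% = plate median of compound wells and 100% = 30 µM serotonin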
MOR-DOR inv ag = inverse agonists of MOR-DOR heterodimerization, primary screen, cell-based, luminescence | cell-based MOR-DOR heterodimer luminescence, inverse agonism | inhibition, % at 9.3 µM | actives 0.21% (n = 340,000) | Mu-type opioid receptor (Homo sapiens) + Delta-type opioid receptor (Homo sapiens), … | AID 504357, 2011; in the data active means inhibition above about 22%, passing the limit was not always enough;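 further: 0% = cells with DMSO and 100% = wells without cells with DMSO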
MOR ag counter = OPRM1 agonists via beta-arrestin recruitment, confirmation, counter-screen for mouse HTR2A agonist project, cell-based, luminescence, single concentration. actives 5.3% (n = 2,300). U2OS OPRM1 beta-arrestin PathHunter; DMSO 0%, DAMGO 9.3 µM 100%. activation, % at 9.3 µM. shares compounds with HTR2A ag;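 active means mean activation above the mean of DMSO-only wells plus 3 SD, cut at about 0.5% in these data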
m5-HT2A ag conf = mouse HTR2A agonists, beta-arrestin recruitment, confirmation, cell-based, luminescence, CHO-K1 PathHunter, triplicate; shares compounds with HTR2A ag; DMSO 0%, 30 µM serotonin 100%; activation, % at 7.6 µM; actives 19% (n = 2,300);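 active means mean activation across triplicates above the hit threshold derived in the original primary screen, cut at about 15% in these data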
Active calls of the source: *; x = no result given.

SMILES	OPRM1-OPRD1 ag	HTR5A inv ag	HTR5A ag ctr	HTR2A ag	MOR-DOR inv ag	MOR ag counter	m5-HT2A ag conf
O=C(Nc1ccc(-c2csc(-c3ccccc3)n2)cc1)c1ccccc1Cl	-1.2	3.2	2.0	0.3	6.7	x	x
CC1(C)Oc2ccc3ccc(=O)oc3c2/C(=C/Nc2cccc(O)c2)C1=O	x	x	x	16.6*	x	-0.2	4.1
O=C(Nc1nnc(C2CC2)s1)c1cccc(S(=O)(=O)N2CC(c3ccccc3)CC2=O)c1 (stereo not drawn)	0.6	4.8	-1.7	17.1*	-3.0	-0.6	-6.4
NC(=O)C1(NC(=O)[C@@H]2CC3(CC(c4cccc(NC(=O)[C@@H]5CCC(=O)N5)c4)=NO3)CN2C(=O)Cc2ccc(C(F)(F)F)cc2)CC1 (stereo partly drawn)	-0.1	9.3	-6.1	19.8*	0.8	-0.5	-1.9
CSc1ccc(CN2C(=O)C(F)(F)Oc3c(C(C)=O)cccc32)cc1	x	x	x	0.4	x	x	x
CCN(CC)C(=O)C1=C(C)N(Cc2ccccc2)C(=O)C(CC(=O)NC2CCCC2)C1 (stereo not drawn)	x	x	x	5.8	x	x	x
OCC[C@@H]1C[C@H](O)[C@@H](O)[C@@]2(OCc3ccc4ccccc4c32)O1	x	x	x	-1.9	x	x	x
CS(=O)(=O)CCC(C(=O)OCC(=O)c1ccc(Cl)cc1)N1C(=O)c2ccccc2C1=O (stereo not drawn)	-2.6	-42.5	-1.5	-1.7	14.1	x	x
C=CCn1c(=O)/c(=C/c2ccc(C)o2)s/c1=C(/C#N)C(=O)c1ccccc1	4.7	30.2	6.9	14.8*	-26.1	-0.8	-7.7
CCOC(=O)c1nnn(-c2nonc2N)c1COc1ccc(F)cc1	-0.1	9.9	3.5	-2.9	0.7	x	x
CC(C)(C)c1ccc(C(=O)N2CCC2(C)C(=O)NCC(F)(F)F)cc1 (stereo not drawn)	x	x	x	1.1	x	x	x
CN(CC(=O)Nc1cccnc1)S(=O)(=O)c1ccc(Br)cc1	-4.8	-0.5	1.7	16.9*	15.6	-0.7	-3.6
O=C(NC(c1ccc(Cl)cc1)c1c(O)ccc2ccccc12)c1ccccc1 (stereo not drawn)	-1.7	-2.8	-1.2	1.0	9.3	x	x
C=CCn1c(Cc2cccs2)nnc1SCC(=O)Nc1ccc(OC)c(OC)c1	2.8	-20.3	4.1	8.4	-16.5	x	x
CCc1ccc(CN2CCN(C(=O)c3ccco3)CC2)cc1	1.9	-7.7	2.0	15.0*	-8.4	-0.5	123.2*
CC(C)NC(=O)C1(C)CCN1C(=O)c1ccc(F)c(Cl)c1 (stereo not drawn)	x	x	x	15.3*	x	-0.7	-4.0
COC(=O)Cn1nnnc1-c1nc2cc(C)c(C)cc2[nH]c1=O	x	x	x	3.9	x	x	x
CCN(CCCNC(=O)C1CCCN(S(=O)(=O)CC)C1)c1cccc(C)c1 (stereo not drawn)	2.8	-19.2	-2.6	-4.9	-16.1	x	x
O=C(c1ccco1)N1CCN(C(=O)c2ccc(CS(=O)c3ccc(Cl)cc3)o2)CC1 (stereo not drawn)	-2.8	-2.2	2.1	14.9*	13.7	-0.6	-3.5
Cc1cccc(C)c1NC(=O)C1c2ccccc2OCC(=O)N1C1CC1 (stereo not drawn)	x	x	x	-0.2	x	x	x
COc1ccccc1-c1ccc2c(c1)C(C)(Cc1ccc(Cl)c(Cl)c1)C(=O)N2 (stereo not drawn)	x	x	x	22.9*	x	-0.5	-4.4
COC(=O)[C@@]1(Sc2ccc(C)cc2)CC(=O)N(C(=O)/C=C/c2ccccc2)[C@@H]1c1ccccc1	x	x	x	-1.0	x	x	x
CCn1nc(NC(=O)CC(C)C)c2cc3ccc(C)cc3nc21	3.0	-4.5	1.2	14.5*	-14.9	-0.3	-5.2
CCOC(=O)N1CCC(c2cc(=O)n3[nH]cc(C(=O)OC)c3n2)CC1	-3.5	-12.1	4.3	20.1*	18.1	-0.1	2.5
CCOc1ccc(NC(=S)N2c3ccccc3CC2C)cc1 (stereo not drawn)	0.2	4.5	-1.6	15.9*	-0.8	-0.5	-0.6

Source: PubChem BioAssay
